The values that follow come from PubChem BioAssay (NCI).

About 83,000 compounds went through this panel and 20% of them were active in at least one assay; those are over-represented in the sample as a whole.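 Step 1: grow cells in 96-well plates. Step 2: add test compound at a single concentration. Step 3: incubate 48 h. Step 4: record percent growth.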 Activity calls are given as the source filed them. How the source made its calls: active means growth percent below 10; inactive means the rest.

The test system of the assay is HL-60(TB) leukemia. The experiment in a line: NCI-60 one-dose screen, 48 h (100 = growth as untreated, 0 = no growth, -100 = all killed). Conditions: 10 µM unless noted.
Take `NNC(=O)CCCCl`: the growth is 102% (inactive).
As for `Nc1nc(CSc2n[nH]c(N)n2)nc(Nc2ccccc2)n1`, the figure is 92.7% (inactive); as for `Cc1ccc(NC(=S)N2CCOCC2)cc1C`, 103% (inactive); as for `CN1CCN(Cc2ccc(NC(=O)c3cncc(C#Cc4cnccc4C#N)c3)cc2C(F)(F)F)CC1`, 24.7% (inactive).
For `Cc1cc(Cc2cc(C)c(O)c(C)c2)cc(C)c1O`, the growth is 15.6% (inactive).
Consider `CC(=O)CSc1ncnc2nc[nH]c12`, for which the growth is 103% (inactive).
As for `O=S(=O)(NCCCNc1nccc(-c2c(-c3ccccc3)nc3sccn23)n1)c1ccc(F)cc1`, the figure is 22.5% (inactive); as for `O=C(CI)NC(=O)NC(=O)NCc1ccccc1`, -10.5% (active).
`Clc1ccc2[nH]c3c(NCCCN4CCOCC4)ncnc3c2c1`: the growth was 36.3% (inactive).
As for `COc1cc(-c2cc(C(=O)Nc3nc4ccccc4s3)nc3cc(-c4ccccc4)nn23)cc(OC)c1OC`, the figure is 48.3% (inactive); as for `C=C(C)[C@@H]1CC[C@]2(C)[C@H](CC=C3[C@@H]4CC(C)(C)CC[C@]4(C=O)CC[C@]32C)[C@@]1(C)CCCN`, -3.43% (active).
Regarding `Cn1cc(-c2nc(-c3cn(C)c4ncccc34)cs2)c2cc(F)ccc21`, the growth was 30.7% (inactive).
In the case of `COc1ccc(-c2ccc(-c3ccc(C(=N)N)nc3)s2)cc1` it was -47.3% (active); in that of `O=C(CCNC(=O)c1nc(-c2ccccc2)n(-c2ccc(Cl)cc2)n1)NO`, 96.8% (inactive); in that of `CO[C@H]1C[C@@H]2CC[C@@H](C)[C@@](O)(O2)C(=O)C(=O)N2CCCC[C@H]2C(=O)O[C@H]([C@H](C)C[C@@H]2CC[C@@H](O)[C@H](OC)C2)CC(=O)[C@H](C)C=C(C)[C@@H](O)[C@@H](OC)C(=O)[C@H](C)C[C@H](C)/C=C/C=C/C=C1C`, 83% (inactive).
